Data: PubChem BioAssay (NCI)
About 83,000 compounds went through this panel and 20% of them were active in at least one assay; those are over-represented in the sample as a whole.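 Growth was measured after 48 h exposure to one concentration of compound in 96-well plates. Values under 10 count as active.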 Values without a mark were called inactive. Active and inactive are the calls of the source.

The compounds below were run on T-47D breast (assay: NCI-60 one-dose screen, 48 h (100 = growth as untreated, 0 = no growth, -100 = all killed)). Conditions: 10 µM unless noted.
Experimental: Growth inhibition of the T-47D human tumor cell line is measured as a screen for anti-cancer activity. Cells are grown in 96 well plates and exposed to the test compound for 48 hours. Compounds are tested at a single concentration, which is 10^-5 M for most compounds. The reported endpoint is percent growth (GI% or GIPRCNT), where numbers from 0 - 100% represent growth inhibition, and numbers from -100% - 0 represent cell death. For example, a value of 40 represents 60% growth inhibition. A value of 0 means no net growth occurred over the course of the experiment. A value of -40 indicates 40% of cells at the beginning of the experiment died by the end of the experiment. A value of -100 means all cells are dead at the end of the experiment.
NCI-60 Human Tumor Cell Lines Screen was performed using the standard one-dose NCI protocol, which is described in more detail at https://dtp.cancer.gov/discovery_development/nci-60/default.htm.
Compounds with GIPRCNT values below 10 were considered active. Activity score was based on GIPRCNT using the following formula: […]
Score is 0 for GIPRCNT values of 100 or above, 50 for GIPRCNT values of 0, and 100 for GIPRCNT values of -100.

| SMILES | growth |
| --- | --- |
| COc1cccc(/C=C/C(=O)c2cc3c(N)c(C(=O)Nc4cccc(Cl)c4C)sc3nc2C)c1 | 9.1% (active) |
| CC(=O)N/C(=C1/OC(C(O)C(O)C(O)CO)CN1C)[P+](c1ccccc1)(c1ccccc1)c1ccccc1 (stereo not given) | 103% |
| COc1cc(C2Cc3ncccc3-c3[nH]c(=O)c4cccnc4c32)cc(OC)c1OC (stereo not given) | 45.6% |
| O=C1OCC2=C1C(c1cccc(F)c1)c1cc3c(cc1N2CCO)OCO3 (stereo not given) | 21.3% |
| O=C(N/N=C/c1ccc(Cl)cc1Cl)c1ccc2nc(-c3ccc(Cl)cc3)[nH]c2c1 | -13.1% (active) |
| O=C(Nc1ccccc1O)c1ccccc1Nc1ccnc(C(F)(F)F)c1 | 88.4% |
| COc1cc2cc(NCc3ccc(OC(F)F)cc3)nc(C)c2cc1OC | 71.1% |
| Cc1ccc(/C=C/C(=O)c2ccc(NC(=O)CSc3nc4c([nH]3)c(=O)n(C)c(=O)n4C)cc2)c(C)c1 | 37.2% |
| N#Cc1c(Nc2ccc(F)cc2)n[nH]c1-c1cccs1 | 86% |
| COc1ccc2[nH]cc(-c3nc(-c4cn(C)c5ccncc45)cs3)c2c1 | 92.1% |
| COc1cc2nc(Nc3cccc(F)c3)nc(Nc3cc(C)[nH]n3)c2cc1OC | -45.8% [20 µM] (active) |
| C[N+](C)(C/C=C/c1ccccc1)Cc1ccccc1 | 94.4% |
| C/C(=C(\c1ccc(OCCN2CCCCCC2)cc1)c1ccc(OC(=O)Cc2ccccc2)cc1)c1ccc(Cl)cc1 | 10% |
| CNC(=O)c1c(NC(=O)c2ccc(C(C)(C)C)cc2)sc2c(CN(C)C)c(O)ccc12 | -3.98% (active) |
| Cn1c(=O)c2c(nc(NC3=NS(=O)(=O)c4ccccc43)n2Cc2ccccc2)n(C)c1=O | 115% |
| Cn1cc(-c2csc(-c3cn(C)c4ccc(Br)cc34)n2)c2cnccc21 | -47.3% (active) |
| COc1ccc(C2CC(c3ccc(Nc4nc(Nc5ccc(F)cc5)nc(Nc5ccc(F)cc5)n4)cc3)=NN2C(C)=O)cc1 (stereo not given) | 69.8% |
| COc1ccc(/C(C)=C(\c2ccc(OCCN3CCCCCC3)cc2)c2ccc(OC(=O)c3ccccc3)cc2)cc1 | 43.4% |
| COc1ccc(NC(=O)c2sc3nc4c(cc3c2N)CCCC4)cc1 | 32.4% |
| Cc1ccc(C)c(-n2c(-c3ccc(Br)cc3)csc2=NC(=O)c2ccccc2F)c1 | 41.3% |

| SMILES | growth |
| --- | --- |
| COc1ccc(C2=NN(C(=O)c3cc(OC)c(OC)c(OC)c3)C(c3ccc(N(C)C)cc3)C2)cc1 (stereo not given) | 56.8% |
| CCCn1c(=S)sc2c1nc(C)n1c(Nc3ccccc3)nnc21 | 15.6% |
| Clc1ccc(-c2cn3ccsc3n2)c(Cl)c1Cl | 31.7% |
| CN1C(=O)N(C)C2C1NC(=S)N2/N=C/C=C/c1ccccc1[N+](=O)[O-] (stereo not given) | 22.4% |
| CC(C)c1ccc(-n2c(=S)[nH]c3sc4c(c3c2=O)CCC(=O)C4)cc1 | 11.7% |
| Cc1[nH]c(C(=O)Nc2cccc(OC3CCNCC3)c2)c(Cl)c1Cl | 87.9% |
| CSCCC(NC(=O)c1ccccc1)C(=O)N/N=C1\S/C(=C/c2ccc(Cl)cc2)C(=O)N1C (stereo not given) | 82.9% |
| COc1ccc2nc(SCC(=O)Nc3ccccc3C)[nH]c2c1 | 84.2% |
| NC(=O)c1c(NC(=O)c2ccc(Cl)cc2)sc2c1CCC(=O)C2 | 35.9% |
| Cc1cccc(NC(=O)CSc2nc3ccc([N+](=O)[O-])cc3[nH]2)c1 | 51.8% |
| Cn1ccnc1C(=O)/C=C/c1ccc(C(=O)Nc2ccc(F)cc2)cc1 | 23.4% |
| Cn1cc(-c2nn3cc(-c4ccccc4)nc3s2)c2ccccc21 | 59.6% |
| N#CC(C#N)N=Nc1ccc(Cl)cc1Cl | 24.3% |
| COc1ccc(/C=C/C(=O)c2ccc(NC(=O)CSc3nnc(-c4cc(-c5ccccc5)nc5ccccc45)n3-c3ccccc3)cc2)cc1 | 80.3% |
| COc1ccc(C2C3=C(COC3=O)N(CCO)c3cc4c(cc32)OCCO4)cc1OC (stereo not given) | 25.9% |
| N#Cc1c(-c2ccccc2)c(C#N)c2c(C#N)c(N)nn2c1N | 19.6% |
| C#Cc1cccc(Oc2ccc(NC(=O)CCl)cc2)c1 | 53.9% [8.25 µM] |
| C=C(CO)[C@@H]1CC[C@]2(COC3CCCCO3)CC[C@]3(C)[C@H](CC[C@@H]4[C@@]5(C)C=C(C=O)C(=O)C(C)(C)[C@@H]5CC[C@]43C)[C@@H]12 (stereo not given in full) | -80.3% (active) |
| O=C(Cn1nnc([N+](=O)[O-])n1)c1ccccc1 | 78.9% |
| Cc1c2cnccc2c(C)c2c1c1cc(C3OCCCO3)ccc1n2C | -4.56% (active) |
